68 compounds from paper PMC9574860, “Chemical Toolkit for PARK7: Potent, Selective, and High-Throughput” (Journal of Medicinal Chemistry, 2022) can be followed below.

In all, about 7,900 compounds went through this assay and about 400 (5.1%) showed an effect of 50% or more. The entries come from a sample that favours strong results as a whole.

Sequence of Parkinson's disease protein 7 (PARK7/DJ1) (Q99497 whole entry, looked up, the tested form may be a part): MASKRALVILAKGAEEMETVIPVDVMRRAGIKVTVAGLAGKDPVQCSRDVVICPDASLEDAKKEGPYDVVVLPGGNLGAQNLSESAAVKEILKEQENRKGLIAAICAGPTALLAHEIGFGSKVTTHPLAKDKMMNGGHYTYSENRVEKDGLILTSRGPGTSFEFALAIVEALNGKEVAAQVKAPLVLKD

The assay has as its target Parkinson's disease protein 7 (PARK7/DJ1) (human, UniProt Q99497). In words: primary screen, percent inhibition; read as competition with a fluorescent probe by fluorescence polarization; higher = more effect of the substance. The note with it: 100 µM. The essentials:
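Covalent fragments at 100 μM final were incubated 2 h with 0.2 μM PARK7, then 20 nM probe JYQ-107 added for a further 2 h. Fluorescence polarization read at 480/520 nm; relative FP loss versus reference controls gave remaining enzyme activity.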
As for `CN(c1ccn(C)n1)S(=O)(=O)c1ccccc1S(=O)(=O)F`, the Inhibition % turned out to be 97.9%.

Consider `O=C1CCc2cc(OCCCl)ccc2N1`, for which the Inhibition % was determined as 6.21%.

For `OB(O)C1CCN(Cc2cc(-c3ccccn3)n[nH]2)C1` (centres unmarked), the Inhibition % is on record as 29.8%.

As for `CC(CC(O)c1ccc(F)cc1)Nc1ccc(C#N)nc1` (centres unmarked), the Inhibition % was found to be 9.7%.

For the compound `CCC(NC(=O)CCl)c1ccc(Cl)cc1` (centres unmarked), the Inhibition % was 14.1%.

For `Cc1cc(C(=O)CCl)c(C)n1CC1CCCO1` (centres unmarked), the Inhibition % is reported as 3.43%.

Regarding `O=C(O)c1ccc(S(=O)(=O)F)cc1`, the Inhibition % worked out at 49.1%.

For `O=C(CCl)NNC(=O)c1cccs1`, the Inhibition % amounted to 7.74%.

`CCn1nc2c(cc1=O)CN(C1CC(C)OC1=O)CC2` (centres unmarked): the Inhibition % was 61.4%.

As to `C=CC(=O)N(C)CC(=O)N1c2ccccc2NC(=O)CC1C` (centres unmarked), the Inhibition % is reported as 1.23%.

On to `O=C(CCl)c1c[nH]c2ccccc12`, for which the Inhibition % worked out at 37.9%.

`O=C(CCl)Nc1nc2ccc([N+](=O)[O-])cc2s1`: the Inhibition % is 6.68%.

Consider `CN(CCc1ccccc1)c1nccnc1C#N`, for which the Inhibition % is 3.72%.

For `O=C(CCCl)Nc1cccc(S(=O)(=O)N2CCCC2)c1`, the Inhibition % is on record as 4.27%.

In the case of `COc1ccc(CN2CCN(C(=O)CCl)CC2)cc1.Cl`, the Inhibition % was 10.6%.

As for `Cn1nncc1C(=O)CCl`, the Inhibition % stood at 82.2%.

On to `CC(C(=O)NC1CC1c1ccccc1)N1C(=O)CCC1=O` (centres unmarked), for which the Inhibition % was found to be 14.1%.

On to `O=S(=O)(F)CCc1ccccc1`, for which the Inhibition % is 4.21%.

On to `C=CC(=O)Nc1cccc(NC(C)=O)n1`, for which the Inhibition % was -0.654%.

For `CC(=O)NCc1ccc(C(=O)CCl)o1`, the Inhibition % turned out to be 92.2%.

Take `C=CS(=O)(=O)Nc1ccccc1`: the Inhibition % worked out at 6.78%.

For the compound `Cn1c(SC2CCOC2=O)nnc1-c1ccccc1` (centres unmarked), the Inhibition % amounted to 12.6%.

For `O=C(CCl)NCc1ccc(N2CCCC2)cc1`, the Inhibition % amounted to 0.611%.

On to `C=CC(=O)N1CCCC(n2ccnn2)CC1` (centres unmarked), for which the Inhibition % is on record as 11.9%.

As for `CN(C)S(=O)(=O)c1ccc2c(c1)CCCN2C(=O)CCl`, the Inhibition % turned out to be 8.14%.

Consider `C=CC(=O)NC1(C)CCC(C)CC1` (centres unmarked), for which the Inhibition % amounted to 29.1%.

Consider `C=CC(=O)N1CCN(C(=O)CN2C(=O)CCC2=O)CC1`, for which the Inhibition % came out at 6.08%.

Consider `O=C(CCl)COc1ccc(Cl)cc1`, for which the Inhibition % was determined as 97.8%.

For `CC(C)NC(=O)C(C#N)=Cc1cccc(O)c1`, the Inhibition % is listed as 19.6%.

`CC1(C)OB(c2ccc(N)nc2)OC1(C)C`: the Inhibition % turned out to be 9.29%.

`ClCCCc1cccnc1`: the Inhibition % worked out at 7.37%.

Take `COc1cc(S(=O)(=O)F)c(Cl)cc1C(=O)O`: the Inhibition % was 97.8%.

In the case of `CNC(=O)c1cc(C(=O)CCl)cn1C`, the Inhibition % turned out to be 5.61%.

Take `NC(=O)CCN(C(=O)CCl)c1ccc(F)cc1`: the Inhibition % worked out at 37.5%.

Consider `COC1CS(=O)(=O)CC1Cl` (centres unmarked), for which the Inhibition % is given as 8.34%.

On to `CCn1nc(C)c(C(=O)Nc2cccc(S(=O)(=O)F)c2)c1Cl`, for which the Inhibition % was 8.14%.

Consider `Cc1cc(C)n(S(=O)(=O)c2ccc(C)c(C)c2)n1`, for which the Inhibition % amounted to 3.92%.

For `COc1cccc(CN(C)C(=O)CCl)c1OC`, the Inhibition % stood at 74.5%.

For `N#CN(Cc1ccc(C(N)=O)cc1)c1ccc(F)cc1`, the Inhibition % came out at 3.09%.

In the case of `C=CC(=O)Nc1ccc2c(c1)CCCC(=O)N2`, the Inhibition % turned out to be 4.19%.

`C=CC(=O)N1CCN(c2ncnc3sc(C)cc23)CC1`: the Inhibition % turned out to be 0.554%.

Regarding `CC1(C)OB(c2ccco2)OC1(C)C`, the Inhibition % is 7.09%.

For `CCOc1cc(C)c(Cl)cc1S(=O)(=O)n1cnc(C)c1`, the Inhibition % amounted to 5.28%.

For the compound `C=CC(=O)Nc1ccc(=O)n(C)c1`, the Inhibition % amounted to 54.1%.

Take `CCCn1c(C)cc(C(=O)Cn2cnc(C#N)n2)c1C`: the Inhibition % came to 6.57%.

With `Cc1ccc(C=CC(=O)N2CC(=O)Nc3ccccc32)o1`, the Inhibition % came out at 15.2%.

Consider `CC1CC1C(=O)N1CCC(CS(=O)(=O)F)C1` (centres unmarked), for which the Inhibition % is recorded as 96.8%.

As for `O=C(NCCCS(=O)(=O)F)c1cccs1`, the Inhibition % turned out to be 98.9%.

Turning to `CC(C)c1ccc(NC(=O)Cn2cnc(C#N)n2)cc1`, the Inhibition % is recorded as 22.6%.

Take `Cc1csc(N(C(=O)CCl)c2ccccc2)n1`: the Inhibition % stood at 87.3%.

Regarding `C=CCOc1ccc(Cl)c(C#N)n1`, the Inhibition % was 4.33%.

Regarding `Cc1cccc(-n2cc(C(=O)CCl)nn2)c1`, the Inhibition % is 95.4%.

On to `C=CC(=O)N1CCOCC1c1c(C)nn(C)c1C` (centres unmarked), for which the Inhibition % stood at 12.6%.

As for `Cc1ccoc1C=C(C#N)C(=O)NCCc1ccccc1`, the Inhibition % amounted to 0.974%.

As to `Cc1csc(NC(=O)CCN2C(=O)CCC2=O)n1`, the Inhibition % turned out to be 5.08%.

Turning to `O=C(O)CC1OCCCO1`, the Inhibition % came to -4.03%.

With `Cc1ccc(NC(=O)NC(=O)CCl)cc1`, the Inhibition % was found to be 8.73%.

As to `CN(C)CCOc1ccccc1B1OC(C)(C)C(C)(C)O1`, the Inhibition % stood at 6.97%.

As to `NS(=O)(=O)c1ccc(CCNC(=O)CCl)cc1`, the Inhibition % came to 17.2%.

Turning to `Cc1ccccc1CN(C)C(=O)CCl`, the Inhibition % is recorded as 56.6%.

`CC1CCN(C(=O)CCl)c2ccccc2S1` (centres unmarked): the Inhibition % amounted to 6.09%.

Turning to `O=C(CCl)Nc1cccc(S(=O)(=O)N2CCCC2)c1`, the Inhibition % is 7.91%.

In the case of `COC(=O)c1ccc(CS(=O)(=O)F)cc1`, the Inhibition % came out at 7.95%.

On to `C=CC(=O)N1CCC[C@H]1C(=O)NC`, for which the Inhibition % came out at 4.18%.

On to `CN(CC(=O)Nc1ccccc1Cl)C(=O)CCl`, for which the Inhibition % is recorded as 42.3%.

In the case of `C=CC(=O)N1CCC(c2cc3ccccc3[nH]2)C1` (centres unmarked), the Inhibition % was 13.2%.

With `O=C(c1ccc(S)nc1)N1CCCC1`, the Inhibition % is 40.7%.

In the case of `CSc1ccc(C(=O)CCl)cc1`, the Inhibition % is reported as 89.6%.
